Legend:
Details in all cases: concentration: 1 μM, replicates: in singlicate; n = 1
CDK8 = system: CDK8
CDK9 = system: CDK9
CDKL1 = system: CDKL1
CDKL2 = system: CDKL2
CDKL3 = system: CDKL3
CDKL5 = system: CDKL5
CHEK1 = system: CHEK1
CHEK2 = system: CHEK2
CIT = system: CIT
CLK1 = system: CLK1
CLK2 = system: CLK2
CLK3 = system: CLK3
CLK4 = system: CLK4
CSF1R-autoinhibited = system: CSF1R-autoinhibited
CSF1R = system: CSF1R
CSK = system: CSK
CSNK1A1L = system: CSNK1A1L
CSNK1A1 = system: CSNK1A1
CSNK1D = system: CSNK1D
CSNK1E = system: CSNK1E
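Note: KINOMEscan kinase panel screen.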

SMILES | %Inh (CDK8) [%] | %Inh (CDK9) [%] | %Inh (CDKL1) [%] | %Inh (CDKL2) [%] | %Inh (CDKL3) [%] | %Inh (CDKL5) [%] | %Inh (CHEK1) [%] | %Inh (CHEK2) [%] | %Inh (CIT) [%] | %Inh (CLK1) [%] | %Inh (CLK2) [%] | %Inh (CLK3) [%] | %Inh (CLK4) [%] | %Inh (CSF1R-autoinhibited) [%] | %Inh (CSF1R) [%] | %Inh (CSK) [%] | %Inh (CSNK1A1L) [%] | %Inh (CSNK1A1) [%] | %Inh (CSNK1D) [%] | %Inh (CSNK1E) [%]
Cc1ccc(C)c(NC(=O)Nc2ccc(C)c(-c3ccc(C(=O)Nc4ccncc4)cc3)c2)c1 [GSK1398473] | 4 | 0 | 0 | 42 | 0 | 24 | 22 | 0 | 96.1 | 24 | 0 | 3 | 0 | 0 | 89 | 0 | 11 | 0 | 0 | 30
O=C(O)C(F)(F)F.O=c1[nH]ccc2nc(N[C@@H]3CCNC3)nc(Nc3ccc4c(c3)S(=O)(=O)CC4)c12 [GSK2181306] | 0 | 30 | 40 | 44 | 0 | 0 | 98.3 | 82 | 84 | 74 | 95 | 17 | 80 | 0 | 86 | 5 | 90 | 97.7 | 96.7 | 96.3
COc1cccc(-c2nc(-c3ccccc3)[nH]c2-c2ccncc2)c1 [SB-610250] | 30 | 0 | 20 | 23 | 0 | 8 | 0 | 0 | 47 | 29 | 0 | 27 | 8 | 0 | 2 | 0 | 19 | 47 | 66 | 68
CN(C)c1ncnc2nc[nH]c12 [SKF-31736] | 35 | 0 | 23 | 4 | 0 | 19 | 0 | 0 | 12 | 8 | 23 | 0 | 0 | 0 | 6 | 0 | 0 | 0 | 0 | 4
CCn1c(-c2nonc2N)nc2c(-c3ccccc3)ncc(OCCCN)c21.O=C(O)C(F)(F)F.O=C(O)C(F)(F)F [GSK260205] | 1 | 0 | 7 | 31 | 0 | 0 | 0 | 0 | 98.9 | 14 | 0 | 5 | 4 | 0 | 2 | 0 | 46 | 69 | 94.2 | 98.7
CC(=O)Nc1cn2nc(Oc3cccc(NC(=O)c4cccc(C(F)(F)F)c4)c3)ccc2n1 | 70 | 0 | 48 | 44 | 6 | 0 | 0 | 0 | 99.8 | 5 | 13 | 54 | 0 | 82 | 100 | 44 | 21 | 12 | 4 | 44
COc1ccc(NC(=O)c2ccoc2)cc1-c1ccc(C(=O)NCC2CC2)cc1 [GW810437] | 38 | 16 | 11 | 0 | 2 | 6 | 0 | 0 | 0 | 0 | 16 | 0 | 6 | 3 | 7 | 0 | 8 | 0 | 0 | 3
Cc1ccc(Nc2ccnc(Nc3ccc(C)c(F)c3)n2)cc1O.Cl [GW582868] | 0 | 0 | 9 | 40 | 0 | 0 | 0 | 0 | 28 | 13 | 86 | 3 | 14 | 25 | 29 | 0 | 12 | 0 | 0 | 19
Cc1cccc(Nc2nc(NCCN)ncc2C(N)=O)c1 [GSK1292139] | 37 | 0 | 0 | 7 | 0 | 0 | 82 | 75 | 80 | 23 | 22 | 47 | 0 | 23 | 88 | 22 | 76 | 72 | 52 | 84
COC(=O)Nc1nc2ccc(Oc3ccc(NC(=O)Nc4cc(C(F)(F)F)ccc4F)cc3)cc2[nH]1.Cl [GW654607] | 84 | 0 | 21 | 96.7 | 100 | 0 | 0 | 16 | 87 | 52 | 0 | 0 | 48 | 30 | 99.8 | 0 | 0 | 0 | 0 | 13
Cc1ccccc1CC(=O)N1CCc2cc(-c3cn(C)c4ncnc(N)c34)ccc21 [GSK2603346] | 83 | 0 | 0 | 17 | 0 | 0 | 18 | 0 | 32 | 15 | 0 | 6 | 0 | 0 | 89 | 0 | 22 | 9 | 9 | 84
Cn1cc(-c2ccc3c(c2)CCN3C(=O)Cc2cc(F)cc(C(F)(F)F)c2)c2c(N)ncnc21 [GSK2635225] | 91.8 | 7 | 11 | 24 | 0 | 0 | 8 | 0 | 28 | 11 | 19 | 100 | 18 | 45 | 95.3 | 0 | 1 | 3 | 22 | 100
Cl.O=C(Nc1ccc(Oc2ccc3[nH]c(NC(=O)c4ccco4)nc3c2)cc1)Nc1cc(C(F)(F)F)ccc1F [GW683134] | 86 | 5 | 8 | 85 | 0 | 0 | 21 | 0 | 96.7 | 63 | 0 | 0 | 61 | 0 | 99.8 | 0 | 0 | 2 | 10 | 0
Cn1cc(-c2cnc(N)c3c(-c4ccc5c(c4)CCN5C(=O)Cc4ccccc4)csc23)cn1 [GSK2593074] | 19 | 0 | 9 | 0 | 4 | 0 | 9 | 0 | 0 | 15 | 19 | 0 | 0 | 39 | 99.9 | 20 | 0 | 21 | 0 | 1
CN(c1ccc(NC(=O)N2CCN(CCCN3CCOCC3)CC2)cc1)c1ccnc(Nc2ccc(CS(C)(=O)=O)cc2)n1.Cl [GW830899] | 44 | 0 | 100 | 9 | 0 | 0 | 0 | 0 | 16 | 7 | 0 | 0 | 0 | 0 | 66 | 24 | 79 | 25 | 5 | 0
Fc1cc(Cl)ccc1Nc1ccnc2cc(-c3ccc(CN4CCOCC4)o3)ccc12 [GW560109] | 0 | 0 | 0 | 58 | 0 | 0 | 12 | 46 | 43 | 17 | 0 | 0 | 15 | 7 | 94.2 | 33 | 0 | 11 | 19 | 4
Nc1ncnc2scc(-c3ccc(NC(=O)Cc4cc(F)ccc4F)cc3)c12.O=C(O)C(F)(F)F [SB-731254-M] | 93.8 | 0 | 30 | 28 | 2 | 5 | 9 | 0 | 12 | 16 | 0 | 14 | 12 | 79 | 100 | 9 | 6 | 15 | 29 | 0

From publication PMC5540273 (PLoS ONE, 2017)
